According to PubChem BioAssay (NCATS):
“And” between values parts separate entries of the source, which are not always exact repeats. Equal values may be shown once. Records with an inconclusive call do not appear. A number with no mark means an inactive call. The source made the active and inactive calls. The call rests on the fitted dose curve; in most records, active means well fitted curve in the direction sought with a large enough effect; inconclusive means small, poorly fitted or top-dose-only effect, or another doubt; inactive means no such curve, though single readings can be large; an effect the other way counts as inactive or inconclusive.

Columns and labels:
[1] = Viability qHTS for spleen associated tyrosine kinase inhibitor (SYKi) naive MV4-11 cells (AID 1963823); further: nearly all actives have a fitted effect of over 40% in size; further: potency means the concentration at half of the fitted maximal effect
How it was run: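 Luminescence from CellTiter-Glo, developed 10 min at room temperature, gave viability of MV4-11 cells never exposed to SYK inhibitor. Cells (500/well) had been incubated with compounds for 72 hr under standard culture conditions.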

[2] = Cellular viability qHTS for adrenocortical cancer (ACC) cell line NCI-H295R (AID 1963990); further: nearly all actives have a fitted effect of over 60% in size; further: potency means the concentration at half of the fitted maximal effect
How it was run: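 Compound titrations (up to 46 uM final) are applied to NCI-H295R cultures for 48 h at 37C. Viable cell number is estimated by CellTiter-Glo signal, normalised to DMSO and doxorubicin controls.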

[3] = Cellular viability qHTS for adrenocortical cancer (ACC) cell line SW-13 (AID 1963989); settings: SW-13 ACC cells viability, CellTiter-Glo, 48 h; activity (max response): active compounds read low;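 further: cells grown in serum-free medium with ITS supplement; on the % scale 0 is the no-effect control and ±100 the full control effect; nearly all actives have a fitted effect of over 65% in size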
How it was run: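 48 h treatment, SW-13 in ITS/DMEM serum-free; doses up to 46 uM; readout CellTiter-Glo luminescence; curve fit four-parameter logistic.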

[4] = Viability qHTS for spleen associated tyrosine kinase inhibitor (SYKi) drug resistant MV4-11 cells (AID 1963824); further: potency means the concentration at half of the fitted maximal effect; nearly all actives have a fitted effect of over 35% in size
How it was run: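 SYK-inhibitor-resistant MV4-11 AML cells were seeded at 500 per well onto compound and cultured 72 hours (37 °C, 5% CO2). CellTiter-Glo was then added, and after 10 min at room temperature, luminescence gave viability.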

[5] = Quantitative highthroughput screen to assess conditional lethalithy of NOMO1 cells grown in RPMI1640 with untreated serum (RPMI+s) (AID 1963876); further: nearly all actives have a fitted effect of over 35% in size; further: potency means the concentration at half of the fitted maximal effect;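 on Viability: 100% = DMSO wells and 0% = empty wells without cells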
How it was run: (§1)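 Each medium arm—HPLM with 10% dialyzed FBS, or RPMI1640 with 5 mM glucose and 10% untreated or dialyzed FBS—was screened against an 11-point, 3-fold compound titration for 48 h at 37 °C, with CellTiter-Glo luminescence as endpoint.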

[6] = Quantitative highthroughput screen to assess conditional lethalithy of P12 Ichikawa cells grown in Human Plasma-Like Medium with dialyzed fetal bovine serum (HPLM+ds) (AID 1963879); settings: Potency: viability; further: nearly all actives have a fitted effect of over 35% in size; further: potency means the concentration at half of the fitted maximal effect; on Viability: series mostly up to about 46 µM
How it was run: as §1

[7] = Quantitative highthroughput screen to assess conditional lethalithy of P12 Ichikawa cells grown in RPMI1640 with dialyzed fetal bovine serum (RPMI+ds) (AID 1963880); settings: Potency: P12-Ichikawa viability; further: nearly all actives have a fitted effect of over 35% in size; further: potency means the concentration at half of the fitted maximal effect;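 on Viability: 100% = DMSO wells and 0% = empty wells on each plate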
How it was run: as §1

[8] = Quantitative highthroughput screen to assess conditional lethalithy of P12 Ichikawa cells grown in RPMI1640 with untreated serum (RPMI+s) (AID 1963881); settings: Potency: viability; further: nearly all actives have a fitted effect of over 35% in size; further: potency means the concentration at half of the fitted maximal effect;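 on Viability: series mostly up to about 46 µM; 100% = DMSO wells and 0% = empty wells without cells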
How it was run: as §1

[9] = Quantitative highthroughput screen to assess conditional lethalithy of SEM cells grown in Human Plasma-Like Medium with dialyzed fetal bovine serum (HPLM+ds) (AID 1963882); further: nearly all actives have a fitted effect of over 35% in size; further: potency means the concentration at half of the fitted maximal effect; on Viability: series mostly up to about 46 µM
How it was run: as §1

[10] = Quantitative highthroughput screen to assess conditional lethalithy of SEM cells grown in RPMI1640 with unreated serum (RPMI+s) (AID 1963883); further: nearly all actives have a fitted effect of over 35% in size; further: potency means the concentration at half of the fitted maximal effect;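 on Viability: 100% = DMSO wells and 0% = empty wells without cells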
How it was run: as §1

[11] = Quantitative highthroughput screen to assess conditional lethalithy of NOMO1 cells grown in RPMI1640 with dialyzed fetal bovine serum (RPMI+ds) (AID 1963877); further: nearly all actives have a fitted effect of over 30% in size; further: potency means the concentration at half of the fitted maximal effect;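 on Viability: series mostly up to about 46 µM; 100% = DMSO control wells and 0% = empty wells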
How it was run: as §1

[12] = Quantitative highthroughput screen to assess conditional lethalithy of SEM cells grown in RPMI1640 with dialyzed fetal bovine serum (RPMI+ds) (AID 1963884); further: nearly all actives have a fitted effect of over 35% in size; further: potency means the concentration at half of the fitted maximal effect;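 on Viability: series mostly up to about 46 µM; 100% = DMSO control wells and 0% = empty wells without cells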
How it was run: as §1

## CCN(CC)C(=O)[C@@H]1C=C2c3cccc4[nH]cc(c34)C[C@H]2N(C)C1
[1]
  Potency: 28.4 µM (active)
[2]
  Potency: inactive

## CC1(C)CC(O)CC(C)(C)N1O
[1]
  Potency: inactive
[3]
  activity (max response): -2.2%
[2]
  Potency: inactive

## C#CC1(O)CCC2C3CCC4=CC(=O)CCC4=C3C=CC21C (stereo unspecified)
[4]
  Potency: 18.4 µM (active)

## O=C(O)c1cc(Oc2ccc(C(F)(F)F)cc2Cl)ccc1[N+](=O)[O-]
[1]
  Potency: inactive
[2]
  Potency: inactive

## CCCCCn1cc(C(=O)Oc2cccc3cccnc23)c2ccccc21
[4]
  Potency: 23.1 µM (active)

## C[C@@H]1C[C@@H](O)[C@]2(O)O[C@@H]3C[C@@]4(C=O)C(CC[C@@H]5C4CC[C@]4(C)[C@@H](C6=CC(=O)OC6)CC[C@]54O)C[C@H]3O[C@@H]2O1 (stereo partly specified)
[4]
  Potency: 0.0317 µM (active)

## CCCN1CCO[C@@H]2c3cc(O)ccc3OC[C@H]21
[1]
  Potency: inactive
[3]
  activity (max response): 7.73%
[2]
  Potency: inactive

## Cc1sc2c(c1C)C(c1ccc(Cl)cc1)=NC(CC(=O)OC(C)(C)C)c1nnc(C)n1-2 (stereo unspecified)
[4]
  Potency: 0.116 µM (active)

## CCOc1ccccc1-n1c(C(C)N2CCN(C(=O)COc3ccc(Cl)cc3)CC2)nc2ccccc2c1=O (stereo unspecified)
[4]
  Potency: 1.46 µM (active) and 1.32 µM (active)
[5]
  Potency: 1.32 µM (active)
[6]
  Potency: 0.741 µM (active)
[7]
  Potency: 1.05 µM (active)
[8]
  Potency: 1.48 µM (active)
[9]
  Potency: 1.05 µM (active)
[10]
  Potency: 0.417 µM (active)
[2]
  Potency: 0.891 µM (active)

## CC(=O)O[C@H]1C(=O)[C@]2(C)C(O)C[C@H]3OC[C@@]3(OC(C)=O)[C@H]2[C@H](OC(=O)c2ccccc2)[C@]2(O)C[C@H](O)C(C)=C1C2(C)C (stereo partly specified)
[4]
  Potency: 6.85 µM (active)

## O=c1[nH]c2ccccc2n1CCCN1CCC(n2c(=O)[nH]c3cc(Cl)ccc32)CC1
[4]
  Potency: 18.6 µM (active)
[5]
  Potency: inactive
[11]
  Potency: inactive
[6]
  Potency: inactive
[9]
  Potency: inactive
[12]
  Potency: inactive
[3]
  activity (max response): -19.5%

## CNC(=O)N1N=C(c2ccc(N)cc2)c2cc3c(cc2CC1C)OCO3 (stereo unspecified)
[4]
  Potency: 2.31 µM (active)
[9]
  Potency: 10.5 µM (active)
[12]
  Potency: 5.9 µM (active)

## CNC(=O)c1ccc(N2C(=S)N(c3ccc(C#N)c(C(F)(F)F)c3)C(=O)C23CCC3)cc1F
[4]
  Potency: 18.6 µM (active)
[5]
  Potency: inactive
[6]
  Potency: inactive
[8]
  Potency: inactive
[10]
  Potency: inactive
[2]
  Potency: inactive

## CN(C)[C@@H]1C(=O)C(C(N)=O)=C(O)[C@@]2(O)C(=O)C3=C(O)c4c(O)cccc4[C@@](C)(O)[C@H]3C[C@@H]12
[4]
  Potency: 16.6 µM (active)
[5]
  Potency: inactive
[6]
  Potency: inactive
[8]
  Potency: inactive
[9]
  Potency: inactive
[10]
  Potency: inactive
[3]
  activity (max response): 15% and 6.24%
[2]
  Potency: inactive

## CC(C)(O)C(=O)Nc1ccc([N+](=O)[O-])c(C(F)(F)F)c1
[4]
  Potency: 18.6 µM (active)
[11]
  Potency: 1.87 µM (active)
[8]
  Potency: 8.33 µM (active)
[9]
  Potency: inactive
[10]
  Potency: inactive
[3]
  activity (max response): -7.23%

## Cc1cc(SCc2sc(-c3ccc(C(F)(F)F)c(F)c3)nc2C)ccc1OCC(=O)O
[4]
  Potency: 18.6 µM (active)
[5]
  Potency: inactive
[11]
  Potency: inactive
[8]
  Potency: inactive
[3]
  activity (max response): -20.9%
[2]
  Potency: inactive

## C[C@@H]1O[C@@H](O[C@H]2CC[C@@]3(C)C(CC[C@@H]4C3CC[C@]3(C)[C@@H](C5=CC(=O)OC5)CC[C@]43O)C2)[C@H](O)[C@H](O)[C@H]1O (stereo partly specified)
[4]
  Potency: 0.2 µM (active)

## CC(=O)O[C@H]1CC[C@@]2(CI)C(=CC[C@@H]3[C@@H]2CC[C@]2(C)C(=O)CC[C@@H]32)C1
[4]
  Potency: 20.6 µM (active)

## COc1ccc2c(c1OC)CN1CCc3cc4c(cc3C1C2)OCO4 (stereo unspecified)
[4]
  Potency: 4.11 µM (active)
[5]
  Potency: 1.48 µM (active)
[6]
  Potency: 2.64 µM (active)
[7]
  Potency: 1.66 µM (active)
[10]
  Potency: 0.372 µM (active)

## CCN1C[C@]2(OC(=O)c3ccccc3NC(C)=O)CC[C@H](OC)[C@@]34[C@@H]2C[C@@H]([C@@H]13)[C@@]1(O)C[C@H](OC)[C@H]2C[C@@H]4[C@]1(O)[C@H]2OC
[4]
  Potency: 4.11 µM (active)

## C[C@]12CCC(=O)C=C1CC[C@@H]1[C@H]3CC[C@](C)(O)[C@@]3(C)CC[C@@H]12
[4]
  Potency: 21.9 µM (active)
[5]
  Potency: inactive
[6]
  Potency: inactive
[7]
  Potency: inactive
[8]
  Potency: inactive
[9]
  Potency: inactive
[10]
  Potency: inactive
[2]
  Potency: 28.2 µM (active)

## CCCCCn1cc(C(=O)Cc2ccccc2OC)c2ccccc21
[4]
  Potency: 20.6 µM (active)

## CC(C)[C@@H](CN1CC[C@@](C)(c2cccc(O)c2)[C@@H](C)C1)NC(=O)[C@H]1Cc2ccc(O)cc2CN1
[4]
  Potency: 16.4 µM (active)

## O=C(O)C(=O)c1cn(Cc2ccccc2)c2ccc(-c3ccc(OC(F)(F)F)cc3)cc12
[4]
  Potency: 20.6 µM (active)
[5]
  Potency: inactive
[6]
  Potency: inactive
[8]
  Potency: inactive
